# Screening data (PubChem BioAssay)
# DT40 TDP1 CPT = DT40-hTDP1 cell growth loss with CPT; chicken DT40 Tdp1-/-;hTDP1 cells + 20 nM CPT, ATP luminescence, 48 h; Potency, µM (series often up to 46.2 µM), inactives show at the highest dose activity change, negative = growth inhibition, usual class: inhibitors; hit rate 12% among 420,000; AID 686979; further: potency means the concentration at half of the fitted maximal effect; nearly all actives have a fitted effect of over 55% in size
#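 Cell growth measured by CellTiter-Glo luminescence after a minimum 48 h, 37 C compound exposure with 20 nM CPT in Tdp1-knockout DT40 cells stably expressing hTDP1, seeded 400/well; qHTS titration format.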
# RORg inh = inhibitors of mouse ROR gamma transcriptional activity; AID 2551; Potency, µM (titrated, usually from 53.6 µM), inactives show at the top dose activity change, negative = inhibition, hits mostly inhibitors; Drosophila S2 Gal4-RORgamma UAS-luciferase reporter, 20 h; P51450; hit rate 5.4% among 310,000; further: potency means the concentration at half of the fitted maximal effect; nearly all actives have a fitted effect of over 60% in size
# Target sequence (P51450 whole entry, looked up, the tested form may be a part): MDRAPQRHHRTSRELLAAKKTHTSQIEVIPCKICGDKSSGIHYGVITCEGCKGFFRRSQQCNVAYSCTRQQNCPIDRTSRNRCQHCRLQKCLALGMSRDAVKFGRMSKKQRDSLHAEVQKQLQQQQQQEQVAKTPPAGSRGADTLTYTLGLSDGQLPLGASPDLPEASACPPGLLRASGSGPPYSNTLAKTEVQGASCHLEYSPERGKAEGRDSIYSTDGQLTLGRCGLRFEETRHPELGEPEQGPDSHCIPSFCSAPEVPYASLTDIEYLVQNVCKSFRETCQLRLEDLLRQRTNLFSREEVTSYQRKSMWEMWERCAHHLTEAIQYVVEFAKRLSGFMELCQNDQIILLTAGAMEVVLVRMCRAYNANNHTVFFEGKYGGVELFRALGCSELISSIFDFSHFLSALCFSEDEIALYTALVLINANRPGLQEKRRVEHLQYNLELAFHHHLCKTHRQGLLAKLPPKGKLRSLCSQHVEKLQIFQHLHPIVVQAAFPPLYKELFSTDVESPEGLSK
#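 Compounds are pin-transferred onto Drosophila Schneider cells expressing a copper-inducible Gal4–ROR gamma transactivation domain fusion. After 1 hr, copper sulfate is added to 700 uM final; luciferase is read 20 hr later.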
# Gal4-VP16 FLuc = inhibits Gal4-VP16 luciferase reporter, ROR gamma counter-screen; hit rate 3.5% among 310,000; Potency, µM (top dose mostly 53.6 µM), inactives show at the top dose activity, negative = inhibition, hits mostly inhibitors; Drosophila S2 Gal4-VP16 UAS-luciferase, luminescence, 20 h;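 further: Gal4-VP16 expression switched on by copper sulfate through the metallothionein promoter; potency means the concentration at half of the fitted maximal effect; nearly all actives have a fitted effect of over 50% in size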
# TDP1 cell noCPT = qHTS for Inhibitors of human tyrosyl-DNA phosphodiesterase 1 (TDP1): qHTS in cells in absence of CPT. DT40 Tdp1-/- hTDP1 cells, no CPT, ATP luminescence, 48 h. hit rate 15% among 420,000. Potency, µM (titrated, usually from 46.2 µM), inactives show at the highest dose activity change, negative = growth inhibition, usual class: inhibitors; further: potency means the concentration at half of the fitted maximal effect; nearly all actives have a fitted effect of over 55% in size
#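 Growth of hTDP1-complemented DT40 Tdp1-knockout cells is measured by ATP luminescence after at least 48 hr compound exposure at 37 °C, with DMSO substituting for the 20 nM CPT used in the parallel screen.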
# IL-1B inflam inh = inflammasome signaling inhibition, IL-1 beta readout. AID 743279. hit rate 4.7% among 360,000. THP-1 LPS/ATP IL-1B secretion, AlphaLISA, 16 h; active compounds read low. activity change, % at 57.5 µM; in the data active means activity change below about -50%; inconclusive means mostly about -30% to -49%
#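 THP-1 cells pretreated 1 hr with compounds (up to 57.5 uM final), then stimulated with LPS (250 ng/mL final) plus ATP (1.25 mM final); secreted IL-1B measured by AlphaLISA after 16 hr, decreased signal indicating inhibition.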
# LDHA inh = blocks human lactate dehydrogenase A | purified LDHA, NADH/diaphorase-resazurin fluorescence; active compounds read low | activity change, % (values are at about 110 or 230 µM) | P00338 | AID 1347041 | hit rate 0.15% among 480,000; in the data active means activity change below about -30%; inconclusive means mostly about -25% to -30%;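 further: plate controls were DMSO wells for no effect and wells without enzyme for full effect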
#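 LDH5 2 nM; NADH 0.06 mM, pyruvate 0.2 mM; 200 mM Tris pH 7.4, EDTA, Tween-20; 5 min RT. Detection: diaphorase 0.133 mg/mL + resazurin 37 µM, fluorescence ex540/em590 at 0 and 20 min; normalized to enzyme-free and DMSO wells.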
# Starred values were filed as active, the others as inactive; u = inconclusive; x = not tested or not shown; ! = not active in a repeat; [ ] = remark or other dose. The list is not random: actives were taken first. Their share in the collection is about 18%. Unless noted, the call rests on the fitted dose curve; in most records, active means well fitted curve in the direction sought with a large enough effect; inconclusive means small, poorly fitted or top-dose-only effect, or another doubt; inactive means no such curve, though single readings can be large; an effect the other way counts as inactive or inconclusive. Unless noted, on the % scale 0 is the no-effect control and ±100 the full control effect.
SMILES,DT40 TDP1 CPT,RORg inh,Gal4-VP16 FLuc,TDP1 cell noCPT,IL-1B inflam inh,LDHA inh
COc1ccc(C(=O)N/N=C/C23CC[C@@H](O)CC2(O)CC[C@@H]2[C@@H]3CCC3(C)C(C4=CC(=O)OC4)CCC23O)cc1 (stereo partly specified),-2.7%,2.2%,4.1%,-1.2%,-70.6*,-4.1
CC(C)[C@@]1(NC(=O)[C@@H]2C[C@@H]3c4cccc5[nH]cc(c45)C[C@H]3N(C)C2)O[C@@]2(O)[C@@H]3CCCN3C(=O)[C@H](Cc3ccccc3)N2C1=O,26.6µM*!,2.82µM*!,u,18.8µM*!,0.0,-7.6
C[C@]12CC[C@@H]3[C@@H](CCC4=CC(=O)CC[C@@H]43)[C@@H]1CC[C@@H]2OC(=O)CCc1ccccc1,x,46.4%,-13.7%,x,x,x
CCCCNC(=O)c1cc(-c2cccnc2)nc2ccc(S(=O)(=O)NCCCC)cc12,20.6µM*,x,x,u,x,1.6
C[C@]12CC[C@H]3[C@@H](CCC4=C(Cl)C(=O)CC[C@@]43C)[C@@H]1CC[C@@H]2O,-7.8%,x,x,u,x,x
CC[n+]1c(-c2ccccc2)c2cc(N)ccc2c2ccc(N)cc21,0.164µM*,u,11.2µM*,0.146µM*,-99.0*,17.2
CCC(=NCc1ccc2c(c1)OCO2)c1c(O)n(C)c(=O)n(C)c1=O,u,38.5%,u,20.6µM*,-25.8,2.5
CCn1cc(C(=O)N(C)CC(=O)NC(C)(C)C)c2ccccc21,x,x,x,x,x,-8.8
CCCCCn1c(=O)c(C(=O)NCCc2ccccc2)c(O)c2ccccc21,u,u,u,u,79.6,-4.4
CCCCOCCCn1c(N)c(C(=O)OCCOC)c2nc3ccccc3nc21,u,33.3%,-0.3%,u,u,1.4
COC(=O)C1=C(c2ccc(OC)c(OC)c2)C[C@@H]2CC[C@H]1N2C(=O)N1CCC(C)CC1,20.6µM*,x,x,10.3µM*,9.2,-5.2
CC(=O)NCC(N)C(=O)c1ccc(C)cc1 (stereo unspecified),u,x,x,15.8µM*,x,-3.2
C=C(C)C(=O)CP(=O)(OCC)OCC,x,u,4.5%,x,x,x
NC(CCc1ccccc1)c1csc(NC(=O)Nc2ccccc2Oc2ccccc2)n1 (stereo unspecified),6.51µM*,x,x,6.51µM*,-79.3*,-19.5
COc1ccc(CCNC(=O)c2ccc3c(c2)N=C(C)c2cc(C)ccc2S3)cc1OC,u,x,x,14.6µM*,x,-3.8
COc1ccc(CNS(=O)(=O)c2cc3c(cc2C)N(C)CCO3)cc1,u,31.1%,-0.6%,14.6µM*,2.1,2.7
CCCCCCCCCCCCCCCC[n+]1ccccc1,0.651µM*,u,15.8µM*,0.326µM*,-91.8*!,4.1
CC(C)C(=O)Nc1ccc(C(=O)NCc2cccnc2)cc1,u,-29.5%,1.2%,u,17.8,-3.0
O=S1(=O)N(Cc2ccccc2Cl)CCCN1Cc1ccccc1Cl,16.4µM*,x,x,u,x,-3.2
COc1cc([C@@H]2c3cc4c(cc3[C@@H](OC)[C@H]3COC(=O)[C@H]23)OCO4)cc(OC)c1O,1.16µM*,14.4%,-15.0%,1.3µM*,71.4,0.4
CCCCn1c(O)c(C(C)=NCc2cccnc2)c(=O)[nH]c1=O,-10.6%,17.0%,-6.2%,-5.8%,20.2,-1.7
COc1ccccc1N1CCN(S(=O)(=O)CCNC(=O)CCCc2ccccc2)CC1,u,x,x,20.6µM*,-2.5,-7.5
CCN1C(=O)c2ccccc2Sc2ccc(NC(=O)Cc3ccc(OC)c(OC)c3)cc21,u,x,x,u,x,-3.9
CCOC(=O)C/C(C)=N/NC(=O)COc1ccccc1C,9.2%,14.1µM*,u,-7.0%,11.6,-6.1
CCCCCn1c(N)c(C(=O)NCCN2CCOCC2)c2nc3ccccc3nc21,u,-2.6%,-11.9%,13µM*,-58.4*,4.4
SMILES,DT40 TDP1 CPT,RORg inh,Gal4-VP16 FLuc,TDP1 cell noCPT,IL-1B inflam inh,LDHA inh
CCCOc1ccc(C(=O)NC(=S)N2C[C@H]3C[C@H](C2)c2cccc(=O)n2C3)cc1,0.9%,8.91µM*,u,-7.1%,7.6,-8.1
CCCCNC(=O)c1c(N)n(Cc2ccc3c(c2)OCO3)c2nc3ccccc3nc12,29.1µM*,-13.6%,u,u,-29.6,16.8
CC1(C)S[C@@H]2[C@H](N)C(=O)N2C1C(=O)O (stereo partly specified),x,-2.5%,-7.9%,x,x,x
Nc1c(C(=O)NCCCc2ccccc2)c2nc3ccccc3nc2n1Cc1cccs1,u,u,u,u,-21.2,18.3
CCn1c(P(C)(=O)O)nc2ccccc21,-7.2%,-1.2%,-1.1%,-20.4%,11.3,-1.7
c1ccc2c(c1)CCCC2,x,1.7%,-6.7%,x,x,x
Cc1cnc(SCc2ccccn2)nc1C1CCCN(C(=O)c2scc3c2CCCC3)C1 (stereo unspecified),11.6µM*,x,x,10.3µM*,x,x
C=CCN1CCN(C(=O)Cc2ccc(F)cc2)CC1,x,x,x,x,x,-8.2
Cc1nc(N)sc1CCN,u,-4.5%,-1.9%,-7.2%,x,x
CC(=O)OCC(=O)[C@@H]1CC[C@H]2[C@H]3CC[C@H]4C[C@@H](O)CC[C@]4(C)[C@@H]3C(=O)C[C@@]12C,x,-33.2%[16.9 µM],-3.5%[17 µM],x,x,x
NNCc1cccnc1,x,x,x,x,x,1.1
COc1ccc(CN2Cc3cc(-c4ccccc4)ccc3-n3nncc3C2)cc1,u,x,x,u,-27.9,-1.1
Oc1ccc2c3c1O[C@H]1c4[nH]c5c(c4C[C@@]4(O)[C@@H](C2)N(CC2CC2)CC[C@]314)C[C@]1(O)[C@H]2Cc3ccc(O)c4c3[C@@]1(CCN2CC1CC1)[C@@H]5O4,-4.6%,29.0%,-4.4%,-4.1%,x,x
CCCCCCC(=O)CCCCCC/C=C/C[C@@H](O)[C@H](O)[C@@](N)(CO)C(=O)O,u,-5.9%,-4.3%,u,x,x
CN1CCC(O)(c2ccccc2)C2CCCC21 (stereo unspecified),-2.9%,-10.6%,4.5%,-35.8%,1.0,-3.7
O=C(CCl)Nc1sccc1C(=O)c1ccccc1,14.6µM*,x,x,u,-102.9*,-9.6
NCC(=O)c1ccc(Cl)c(Cl)c1,u,x,x,u,x,-31.3*
COc1ccc(C2/C=C\CN(C(=O)Oc3ccccc3)CC(=O)N2Cc2ccc(F)cc2)cc1 (stereo unspecified),20.6µM*,10.1%,-3.9%,u,40.2,0.9
c1ccc(N=NNc2ccccc2)cc1,x,17.9%,5.2%,x,x,x
CCOc1ccccc1CNCCc1c[nH]c2ccccc12,x,x,x,x,x,0.9
Cc1ccccc1CN1Cc2cnnn2-c2ccccc2C1C#N (stereo unspecified),2.59µM*,x,x,2.06µM*,-102.4*,0.1
CN(C)C1(CNC(=O)c2ccc(NS(=O)(=O)c3ccc(Cl)c(Cl)c3)cc2)CCCCC1,u,x,x,u,-16.6,-1.4
